From PubChem BioAssay (NCI)
Several values for one entry are separate records, joined by “and”; a condition that tells them apart may be missing. Identical values can stand only once. This is part of a sample that, as a whole, favours compounds with a hit. Of some 83,000 tested, about 20% had one in any assay.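 Treatment: one concentration, 48 hours, 96-well format. Scoring: percent growth, with anything below 10 considered active.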 Activity calls are given as the source filed them.

system: HL-60(TB) leukemia; assay: NCI-60 one-dose screen, 48 h (100 = growth as untreated, 0 = no growth, -100 = all killed); conditions: 10 µM unless noted

| SMILES | growth |
| --- | --- |
| CC1Cc2c(N(C)C)ncnc2N(C)c2ccc(O)cc21 (stereo unspecified) | 81.1% (inactive) |
| O=c1c2ccccc2c2nccn2c2cc(Cl)ccc12 | 30.3% (inactive) |
| Cc1cc(Nc2ccc(C)c(Cl)c2)n2nc(C(F)(F)F)nc2n1 | 100% (inactive) |
| COC1=C(Br)C(=O)C(OC)=C(Br)C1=O | 8.67% (active) |
| O=C(/C=C/c1ccc(Cl)s1)c1ccc(Cl)s1 | 119% (inactive) and 111% (inactive) |
| C#CCOc1ccc2ncnc(Nc3cccc(CNC(=O)CCl)c3)c2c1 | 35.2% [8.25 µM] (inactive) |
| O=C(Nc1cccc(Cl)c1)OCC(COC(=O)Nc1cccc(Cl)c1)(COC(=O)Nc1cccc(Cl)c1)[N+](=O)[O-] | 45% (inactive) |
| CN(C)Cc1ccc(NC(=O)c2cncc(C#Cc3cnc(N)c4ncccc34)c2)cc1F | 83.7% (inactive) |
| COc1cccc2cc(-c3cc4ccccc4[nH]3)c(=NC(=O)c3ccc(Cl)cc3)oc12 | 72.1% (inactive) |
| COc1nc2ccccc2s1 | 94.5% (inactive) |
| COC(C(=O)[C@@H](O)[C@@H](C)O)[C@@H]1Cc2cc3cc(O[C@H]4C[C@@H](O[C@H]5C[C@@H](O)[C@H](O)C(C)O5)[C@H](O)C(C)O4)c(C)c(O)c3c(O)c2C(=O)[C@H]1O[C@H]1C[C@@H](O[C@H]2C[C@@H](O[C@H]3C[C@@H](O)[C@H](OC)C(C)O3)[C@@H](O)C(C)O2)[C@H](O)C(C)O1 (stereo partly specified) | -5.47% (active) |
| CC1=CC(O)C2CC1C2(C)C (stereo unspecified) | 100% (inactive) and 73.7% (inactive) |
| C[C@]12CC[C@@H]3c4ccc(O)c([N+](=O)[O-])c4CC[C@H]3[C@@H]1CCC2=O | 93.7% (inactive) |
| O=C(O)C1CCCN1C(=O)OCc1ccccc1 (stereo unspecified) | 102% (inactive) |
| CCN(CC)CCCC(C)Nc1nc(-c2ccc(OC)cc2)nc2cc(Cl)ccc12 (stereo unspecified) | 51.8% (inactive) |
| Cc1nn(-c2nc3ccccc3[nH]2)c2c1C(c1ccc(OCC(N)=O)cc1)CC(=O)N2 (stereo unspecified) | 113% (inactive) |
| CCNS(=O)(=O)c1ncnc2nc[nH]c12 | 112% (inactive) |
| Cn1c2c(cc(S(=O)(=O)c3ccccc3)c1=O)CCc1c-2cnn1-c1ccccc1Cl | 95.3% (inactive) |
| CCOC(=O)c1ccncc1 | 97.3% (inactive) |
| COC1=C(OC)C(=O)C(CCCCCCCCCC[P+](c2ccccc2)(c2ccccc2)c2ccccc2)=C(C)C1=O | -55.9% (active) |
| Cc1c(C2=NNC(c3ccc4c(c3)OCO4)C2)[n+]([O-])c2ccccc2[n+]1[O-] (stereo unspecified) | 90.5% (inactive) |
| Cc1ccc(S(=O)(=O)Nc2ccc3cc([N+](=O)[O-])ccc3c2[N+](=O)[O-])cc1 | 83.3% (inactive) and 31% (inactive) |
| CC(=O)OCc1nc(C#N)c(N(C)C)o1 | 97.5% (inactive) |
| O=C(NO)c1ccc(-n2nc(-c3ccccc3)c3ccccc32)cc1 | 62.4% (inactive) |
| OCc1cnccc1NC12CC3CC(CC(C3)C1)C2 | 85.3% (inactive) |
| COc1cc2cc(COc3nccc(-c4ccc(Cl)cc4)n3)c(=O)[nH]c2cc1OC | 70.2% (inactive) |
